# Tests used:
# Type in all cases: functional
# [1] = biological target: Solute carrier family 2, facilitated glucose transporter member 1 (Homo sapiens) (UniProt P11166); assay: ST_JUDE_LEISH: Cytotoxicity at 2uM final concentration against transgenic Leishmania Mexicana promastigotes LmGLUT1 that are glucose transport deficient and complemented with the human glucose transporter GLUT1. Activity is measured by DNA content using SYBR green in vitro
# [2] = biological target: Hexose transporter 1 (Plasmodium falciparum) (UniProt O97467); assay: ST_JUDE_LEISH: Cytotoxicity at 2uM final concentration against transgenic Leishmania Mexicana promastigotes LmPfHT that are glucose transport deficient and complemented with the Plasmodium falciparum hexose transporter. Activity is measured by DNA content using SYBR green in vitro
# [3] = biological target: Glucose transporter (Leishmania mexicana) (UniProt O61059); assay: ST_JUDE_LEISH: Cytotoxicity at 2uM final concentration against transgenic Leishmania Mexicana promastigotes LmGT2 that are glucose transport deficient and complemented with the L. Mexicana glucose transporter 2. Activity is measured by DNA content using SYBR green in vitro
# Solute carrier family 2, facilitated glucose transporter member 1 (Homo sapiens), sequence (P11166 whole entry): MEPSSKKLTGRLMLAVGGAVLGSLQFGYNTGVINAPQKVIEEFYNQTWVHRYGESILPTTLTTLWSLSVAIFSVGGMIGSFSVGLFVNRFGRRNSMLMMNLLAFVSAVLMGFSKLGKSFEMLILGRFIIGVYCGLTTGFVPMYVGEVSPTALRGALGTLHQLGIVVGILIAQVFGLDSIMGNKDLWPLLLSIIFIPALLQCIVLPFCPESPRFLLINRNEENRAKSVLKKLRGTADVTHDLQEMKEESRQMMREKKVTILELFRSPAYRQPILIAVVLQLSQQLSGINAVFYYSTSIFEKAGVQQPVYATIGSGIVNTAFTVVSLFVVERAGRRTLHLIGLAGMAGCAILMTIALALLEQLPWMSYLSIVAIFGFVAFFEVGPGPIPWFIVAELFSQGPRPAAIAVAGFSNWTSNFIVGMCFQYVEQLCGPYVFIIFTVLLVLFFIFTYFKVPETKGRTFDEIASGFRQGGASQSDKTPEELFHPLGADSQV
Compound,inhibition [1] [%],inhibition [2] [%],inhibition [3] [%]
CNC(=N)c1ccc(NC(=O)Nc2ccc(C(=N)NC)cc2)cc1,4.64,1.88,3.62
CN(C)c1ccc2nc(N)nc(N)c2c1Cl,3.29,3.16,3.5
CC(C)NCc1ccc(-c2cccc(NC(=O)c3ccc(C#N)cc3)c2)cc1,6.75,4.9,7.32
CCCCC(O)c1cc(O)c2c(c1)OC(C)(C)CC2C1=CCN(Cc2ccc3ccccc3c2)CC1 (stereo not given),-0.53,1.5,0.64
COc1cc2nc(N3CCN(C(=O)c4ccc(N(C(=O)OC(C)(C)C)C(=O)OC(C)(C)C)cc4)CC3)nc(N)c2cc1OC,-0.43,-0.06,0.52
Cn1c(NC(=O)C2CCC(CNC(=O)c3ccc(O)c(-c4cccc([N+](=O)[O-])c4)c3)CC2)nc2ccccc21 (stereo not given),1.57,2.47,2.44
CC(C)n1ncc2c(C(=O)N3CCCC4CCCCC43)cc(C3CC3)nc21 (stereo not given),5.54,6.45,5.73
Fc1cccc(Nc2nc(NCc3ccc(Cl)c(Cl)c3)nc(Nc3cccc(F)c3)n2)c1,11.7,13.6,7.17
Cc1cc2nc(-c3ccc(C(=O)NC4CCN(Cc5ccccc5)CC4)s3)[nH]c2cc1C,2.92,2.77,2.98
CCCc1cc(Cc2cnc(N)nc2N)ccc1OCCCCCC(=O)O,1.42,2.24,1.32
CCOC(=O)c1ccc(N2CCN(CCCNC(=O)/C(=C/C=C/c3cc4cc(Cl)c(Cl)cc4[nH]3)OC)CC2)cc1,2.48,3.47,0.57
Nc1nc(N)c2c(ccc3c2ccn3CCCC2CCCNC2)n1 (stereo not given),0.22,-0.13,1.44
OCCN1CCN(Cc2ccc(-c3ccc(-c4nc5cc(C(F)(F)F)ccc5[nH]4)s3)cc2)CC1,5.47,4.05,4.01
NS(=O)(=O)CCc1cccc(Nc2nccc(-c3c(-c4cccc(NC(=O)c5c(F)cccc5F)c4)nn4ccccc34)n2)c1,4.25,8.18,1.61
O=C(/C=C/c1ccc(Cl)c(Cl)c1)NCCCCCN1CCC(NC(=O)Nc2ccc(F)c(F)c2)CC1,-1.34,-0.67,-2.11
CNC(=O)c1ccccc1Nc1nc(Nc2ccc(C(=O)O)cc2)ncc1Cl,-1.75,1.77,1.39
COc1ccc(Cl)c(CC2c3cc(O)c(Cl)cc3CCN2C)c1 (stereo not given),-0.53,-0.87,-1.58
Cn1cnc(CCNC(=O)c2ccc(-c3cccc(-c4nc5ccccc5[nH]4)c3)cc2)c1,0.8,0.81,-1.62
CN1CCC(C(=O)Nc2ccc(-c3ccc(-c4nc5ccccc5[nH]4)cc3)cc2)CC1,2.95,1.48,0.83
CCn1cc(CN2CCCC(C(=O)Nc3ccc(-c4nc5ccccc5[nH]4)cc3)C2)c(C)n1 (stereo not given),3.61,4.26,3.25
CC1(C)NC(N)=NC(=N)N1OCCCc1cc(Cl)c(Cl)cc1Cl,3.14,2.31,2.77
CN1CCN(c2ccc3[nH]c(-c4ccc(Cc5cc(Cl)ccc5OCc5ccccc5)o4)nc3c2)CC1,1,2.32,2.2
Cc1cc(N2Cc3ccccc3C2)nc(Nc2cccc(C#N)c2)n1,4.07,4.04,2.59
Clc1ccc(C=NNc2ccnc3cc(Cl)ccc23)cc1,0.42,0.11,-0.42
COc1ccc2[nH]c(C)cc(=NN=Cc3cccc(F)c3)c2c1,5.17,5.7,2.61

# Source: ChEMBL document CHEMBL3433997, “St. Jude Leishmania screening dataset” (2016)
